A selection: hits, their analogues and other compounds. The true share with any hit is near 9.3%.
ELG1 genotox: qHTS screen for small molecules that induce genotoxicity in human embryonic kidney (HEK293T) cells expressing luciferase-tagged ELG1 | HEK293T ELG1-luciferase reporter, luminescence, 16 h | Potency, µM (highest dose often 46 µM), without a hit: at the top dose activity change, positive = activation, most hits filed as activators | hit rate 1.3% among 330,000; note: % of control where 0% means no effect; nearly all actives have a fitted effect of over 60% in size
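HEK293T cells expressing luciferase-tagged ELG1 were treated with compound or DMSO for 16 hr at 37°C. Luciferase activity was then read after 30 min with ONE-Glo at room temperature; rising signal flags genetic stress.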
SMN2 splice enh: qHTS Assay for Enhancers of SMN2 Splice Variant Expression | HEK293 SMN2-luciferase splicing reporter, luminescence, 30-36 h | Potency, µM (top dose mostly 46.1 µM), without a hit: at the highest dose activity change, positive = activation, most hits filed as activators | AID 1458, 2008 | hit rate 2.8% among 210,000; note: % of control where 0% means no effect; nearly all actives have a fitted effect of over 55% in size
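HEK293 cells carry an SMN2 […]–luciferase reporter in which exon 7 inclusion puts luciferase in frame. Cells were plated 10-12 h before compound addition, then incubated 30-36 h at 37C. ONE-Glo luminescence was read; sodium butyrate at 4.5 mM final served as control.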
ELG1 DNA repair: qHTS screen for small molecules that inhibit ELG1-dependent DNA repair in human embryonic kidney (HEK293T) cells expressing luciferase-tagged ELG1. HEK293T ELG1-luciferase reporter, luminescence, 16 h; DNA damage induced by 5-fluorouridine. Potency, µM (doses to about 46.1 µM), inactives show top-dose activity change, negative = inhibition, usual class: inhibitors. hit rate 2.3% among 330,000; note: % is set by controls: 0 for no effect and ±100 for the full control effect; nearly all actives have a fitted effect of over 55% in size
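DMSO vehicle served as the neutral condition. Each well held 2,000 cells given 5-fluorouridine plus compound; after 16 hr at 37 °C/5% CO2, ONE-Glo was added and luciferase measured 30 min later.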
NPC1 prom act: qHTS Assay for NPC1 Promoter Activators. Huh7 NPC1 promoter luciferase reporter, 24 h. Potency, µM (top dose mostly 9.22 µM), for the others: at the top dose activation, most hits filed as activators. hit rate 2.4% among 320,000; note: % of control where 0% means no effect; nearly all actives have a fitted effect of over 60% in size
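Quantitative HTS used a cell-based reporter: Huh7 cells stably bearing the NPC1 promoter upstream of luciferase were treated with compounds for 24 h, and promoter activation was read as luminescence.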
Rab9 promoter act: qHTS Assay for Rab9 Promoter Activators. Huh7 Rab9 promoter-luciferase reporter, luminescence, 24 h. hit rate 2.8% among 320,000. Potency, µM (doses to about 9.22 µM), for inactives: at the top dose activation, negative = inhibition, most hits filed as activators; note: % of control where 0% means no effect; nearly all actives have a fitted effect of over 60% in size
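Measured in stably transfected Huh7 cells bearing a Rab9 promoter–luciferase construct: 24 h compound treatment at 37 °C, followed by luminescence detection.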
FLuc counter: qHTS profiling assay for firefly luciferase inhibitor/activator using purifed enzyme and Km concentrations of substrates (counterscreen for miR-21 project); Luciferin 4-monooxygenase (Photinus pyralis), P08659; purified FLuc, Km substrates, luminescence inhibition; Potency, µM (titrated, usually from 57.5 µM), for inactives: at the top dose activity change, negative = inhibition, actives largely listed as inhibitors; hit rate 6.9% among 360,000;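 note: plate controls were vehicle for no effect and reference inhibitor for full effect; nearly all actives have a fitted effect of over 55% in size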
Target sequence (P08659 whole entry, looked up): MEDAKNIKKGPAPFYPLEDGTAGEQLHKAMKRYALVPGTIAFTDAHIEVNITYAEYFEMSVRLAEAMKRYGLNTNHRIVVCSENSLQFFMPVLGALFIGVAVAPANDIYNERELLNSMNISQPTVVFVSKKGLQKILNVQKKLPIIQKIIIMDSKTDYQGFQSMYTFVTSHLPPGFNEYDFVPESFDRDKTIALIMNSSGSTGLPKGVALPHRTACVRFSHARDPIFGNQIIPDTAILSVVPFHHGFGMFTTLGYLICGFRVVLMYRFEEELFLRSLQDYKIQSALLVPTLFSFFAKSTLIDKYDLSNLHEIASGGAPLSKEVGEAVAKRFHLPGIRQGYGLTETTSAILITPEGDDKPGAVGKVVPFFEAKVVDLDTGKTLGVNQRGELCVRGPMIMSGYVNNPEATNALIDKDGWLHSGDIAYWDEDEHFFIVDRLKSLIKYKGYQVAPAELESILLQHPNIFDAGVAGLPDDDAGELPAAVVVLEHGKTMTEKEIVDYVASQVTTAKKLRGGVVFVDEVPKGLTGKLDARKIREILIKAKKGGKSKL
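Purified P. pyralis luciferase (10nM final) with 10uM D-luciferin and 10uM ATP (Km levels) in 50mM Tris acetate pH 7.5, 10mM Mg acetate, 0.01% Tween-20, 0.05% BSA; qHTS 6-point titration, ~60 µM downward; luminescence read.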
Starred values were filed as active, the others as inactive; [ ] = remark or other dose. Calls come from the whole dose curve; as a rule, active = well fitted curve in the direction sought with a large enough effect; inconclusive = small, poorly fitted or top-dose-only effect, or another doubt; inactive = no such curve, though single readings can be large; an effect the other way counts as inactive or inconclusive. Potency is the fitted concentration of half-maximal effect.

Results for O=C(Nc1ccccc1)C1=C[C@H](c2ccccc2)C[C@H](OCc2ccc(CO)cc2)O1 ?
ELG1 genotox: 1.5%; ELG1 DNA repair: -11.3%; NPC1 prom act: 1.9%; Rab9 promoter act: 0.4%; FLuc counter: inconclusive

What do the screens show for `CC(C)c1ccc(OCC(=O)NC2=NCCS2)cc1`?
ELG1 genotox: 27.3%; ELG1 DNA repair: inconclusive; NPC1 prom act: inconclusive; Rab9 promoter act: 16.1%; FLuc counter: 7.57µM*

What do the screens show for `Cc1cccc(NS(=O)(=O)c2cc(C(=O)OCC(=O)Nc3cc(C)on3)ccc2C)c1`?
ELG1 genotox: 0.9%; SMN2 splice enh: -2.8%; ELG1 DNA repair: 4.6%; NPC1 prom act: -4.8%; Rab9 promoter act: 1.5%; FLuc counter: 5.9%

Results for Cc1ccc2[nH]cc(C(c3ccccc3)c3ccc(C)s3)c2c1 (centres undefined) ?
SMN2 splice enh: -29.6%; FLuc counter: 5.9%

What do the screens show for `O=C(NCc1ccccn1)c1cc(S(=O)(=O)N2CCCCC2)ccc1Cl`?
ELG1 genotox: -3.1%; ELG1 DNA repair: 18.4%; NPC1 prom act: -0.3%; Rab9 promoter act: -2.8%; FLuc counter: -0.7%

Results for CCn1cc(C(=O)NCc2ccc(C)cc2)c(=O)c2cc(S(=O)(=O)N(C)C3CCCCC3)ccc21 ?
SMN2 splice enh: -23.6%; FLuc counter: 0.0%

What do the screens show for `CSc1ccc(C2c3[nH]c4ccccc4c3CCN2C(=O)c2ccnn2C)cc1` (centres undefined)?
ELG1 genotox: 16.2%; ELG1 DNA repair: inconclusive; NPC1 prom act: 11.1%; Rab9 promoter act: 3.55µM*; FLuc counter: 10.7µM*

What do the screens show for `C=CCNc1nc2c(c(=O)n(C)c(=O)n2C)n1Cc1ccc(F)cc1`?
ELG1 genotox: 20.6µM*; SMN2 splice enh: -86.3%; ELG1 DNA repair: inconclusive; NPC1 prom act: -10.9%; Rab9 promoter act: -28.0%; FLuc counter: 0.3%

What do the screens show for `O=C(NCc1ccco1)c1cccc2c1C(=O)c1ccc(N3CCCC3)cc1S2(=O)=O`?
ELG1 genotox: -5.3%; ELG1 DNA repair: 13µM*

Results for Cc1ccc(-c2ccc(SCC(=O)NC3CCCC3)nn2)cc1 ?
ELG1 genotox: -1.7%; ELG1 DNA repair: 22.3%; NPC1 prom act: 12.7%; Rab9 promoter act: 11.2%; FLuc counter: inconclusive

How did O=C(CN1CCN(C(=O)c2ccco2)CC1)Nc1ccc(F)cc1F do in these assays?
ELG1 genotox: 6.9%; ELG1 DNA repair: 23.9%; NPC1 prom act: -3.7%; Rab9 promoter act: -0.4%; FLuc counter: -14.1%

Results for C=CCc1ccc(OC(=O)c2ccccc2)c(OC)c1 ?
ELG1 genotox: 1.5%; SMN2 splice enh: -5.4%; ELG1 DNA repair: -12.2%; NPC1 prom act: -3.9%; Rab9 promoter act: -1.7%; FLuc counter: 6.75µM*

What do the screens show for `COc1cccc(/C=C(\C#N)c2nc3ccccc3[nH]2)c1OCC(=O)O`?
ELG1 genotox: 5.0%; ELG1 DNA repair: 17.6%; NPC1 prom act: -1.2%; Rab9 promoter act: -0.9%; FLuc counter: -26.1%

Results for Cc1sc(N)nc1-c1ccc(Oc2ccccc2)cc1 ?
ELG1 genotox: inconclusive; ELG1 DNA repair: inconclusive; NPC1 prom act: 17.8%; Rab9 promoter act: 29.1%; FLuc counter: 23.9µM*

How did Cc1cc(C)c(C)c(OCC(=O)O/N=C(\N)c2cccnc2)c1 do in these assays?
ELG1 genotox: -5.0%; ELG1 DNA repair: -1.7%; NPC1 prom act: -4.6%; Rab9 promoter act: -0.1%; FLuc counter: 5.8%

How did CN(C)c1ccc(N/C=C/C(=O)c2ccco2)cc1 do in these assays?
ELG1 genotox: inconclusive; ELG1 DNA repair: inconclusive; NPC1 prom act: 3.55µM*; Rab9 promoter act: 2.82µM*; FLuc counter: 0.269µM*

How did O=C(O)C1CCN(C(=O)COc2ccc3c(c2)oc(=O)c2ccccc23)CC1 do in these assays?
ELG1 genotox: 5.1%; ELG1 DNA repair: 12.0%; NPC1 prom act: 1.5%; Rab9 promoter act: -1.5%; FLuc counter: inconclusive

What do the screens show for `CC(C)(C)OC(=O)N1CCC(c2c(C(=O)NCc3ccco3)cnn2-c2ccccc2)CC1`?
FLuc counter: -5.2%

Results for CCCOC(=O)c1ccc(NC(=O)/C=C/c2cccs2)cc1 ?
ELG1 genotox: 5.0%; SMN2 splice enh: -25.4%; ELG1 DNA repair: inconclusive; NPC1 prom act: -1.1%; Rab9 promoter act: 1.7%; FLuc counter: 23.9µM*

How did Cc1ccc(-c2nnc(-c3cc(C)on3)o2)cc1 do in these assays?
ELG1 genotox: 3.26µM*; ELG1 DNA repair: inconclusive; NPC1 prom act: 0.794µM*; Rab9 promoter act: 0.562µM*; FLuc counter: 1.51µM*

How did CS(=O)(=O)N1CCN(c2ccccc2NC(=O)Nc2cccc(Cl)c2)CC1 do in these assays?
ELG1 genotox: 0.3%; ELG1 DNA repair: -24.7%; NPC1 prom act: -2.1%; Rab9 promoter act: 2.4%; FLuc counter: -16.2%

How did CCN(c1ccc(NC(=O)COC(=O)c2ccc(C)c(S(=O)(=O)N3CCOCC3)c2)cc1)C(C)C do in these assays?
SMN2 splice enh: -8.7%; FLuc counter: 16.9µM*

What do the screens show for `COc1ccc(-n2cccc2/C=C/[N+](=O)[O-])cc1`?
ELG1 genotox: -10.6%; SMN2 splice enh: -95.6%; ELG1 DNA repair: 23.1µM*; NPC1 prom act: -6.0%; Rab9 promoter act: 1.4%; FLuc counter: -19.5%

Results for CC(Oc1ccccc1)C(=O)NC1=NCCS1 (centres undefined) ?
ELG1 genotox: inconclusive; SMN2 splice enh: 14.1µM*; ELG1 DNA repair: inconclusive; NPC1 prom act: inconclusive; Rab9 promoter act: 3.16µM*; FLuc counter: 15.1µM*

How did CCOC(=O)N1CCN(C(=O)CCSc2ccccc2)CC1 do in these assays?
ELG1 genotox: 9.2µM*; SMN2 splice enh: inconclusive; ELG1 DNA repair: inconclusive; NPC1 prom act: inconclusive; Rab9 promoter act: 2.82µM*; FLuc counter: 16.9µM*

Results for COC(=O)c1ccccc1N=Nc1c(N)n[nH]c1N ?
ELG1 genotox: -4.9%; ELG1 DNA repair: 6.4%; NPC1 prom act: 5.3%; Rab9 promoter act: 7.1%; FLuc counter: -14.0%

Screening data from PubChem BioAssay.
